Counter-ions that a name gives are not always drawn.
How the values were obtained:
[1] = test system: HCI01 (cells of a triple-negative basal-like breast cancer xenograft); test: cell viability of combination (% of vehicle); higher = less cytotoxic; settings: 1 µM; 72 h; partner dose: 10 nM
Method: (§1)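 PDX cells were treated for 72 h with each drug at 1 µM plus carfilzomib (10 nM; 100 nM for WHIM2). Luciferase viability is expressed as percent of vehicle.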

[2] = test system: UCD52 (cells of a triple-negative basal-like breast cancer xenograft); test: as above; settings: 1 µM; 72 h; partner dose: 10 nM
Method: as §1

Row | Structure (SMILES) | cell viability of combination [1] | cell viability of combination [2]
1 | Cl.Clc1ccccc1CN1CCc2sccc2C1 [Ticlopidine HCl] + CC(C)C[C@H](NC(=O)[C@H](CCc1ccccc1)NC(=O)CN1CCOCC1)C(=O)N[C@@H](Cc1ccccc1)C(=O)N[C@@H](CC(C)C)C(=O)[C@@]1(C)CO1 [Carfilzomib] | 78.4 | 58.7
2 | COc1cc2c(Oc3ccc(NC(=O)C4(C(=O)Nc5ccc(F)cc5)CC4)cc3F)ccnc2cc1OCCCN1CCOCC1 + CC(C)C[C@H](NC(=O)[C@H](CCc1ccccc1)NC(=O)CN1CCOCC1)C(=O)N[C@@H](Cc1ccccc1)C(=O)N[C@@H](CC(C)C)C(=O)[C@@]1(C)CO1 [Carfilzomib] | 75.8 | 32.5
3 | CCCCCCCCCCCCCCCCOP(=O)([O-])OCC[N+](C)(C)C [Miltefosine] + CC(C)C[C@H](NC(=O)[C@H](CCc1ccccc1)NC(=O)CN1CCOCC1)C(=O)N[C@@H](Cc1ccccc1)C(=O)N[C@@H](CC(C)C)C(=O)[C@@]1(C)CO1 [Carfilzomib] | 75.2 | 71.6
4 | CN(C)c1ccc(O)c2c1CC1CC3C(N(C)C)C(=O)C(C(N)=O)=C(O)C3(O)C(=O)C1=C2O.Cl (stereo not given) [Minocycline HCl] + CC(C)C[C@H](NC(=O)[C@H](CCc1ccccc1)NC(=O)CN1CCOCC1)C(=O)N[C@@H](Cc1ccccc1)C(=O)N[C@@H](CC(C)C)C(=O)[C@@]1(C)CO1 [Carfilzomib] | 83.9 | 65.9
5 | O=C(NN=Cc1ccc([N+](=O)[O-])o1)c1ccc(O)cc1 [Nifuroxazide] + CC(C)C[C@H](NC(=O)[C@H](CCc1ccccc1)NC(=O)CN1CCOCC1)C(=O)N[C@@H](Cc1ccccc1)C(=O)N[C@@H](CC(C)C)C(=O)[C@@]1(C)CO1 [Carfilzomib] | 72.2 | 57.6
6 | CCc1cnn2c(NCc3ccc[n+]([O-])c3)cc(N3CCCCC3CCO)nc12 (stereo not given) + CC(C)C[C@H](NC(=O)[C@H](CCc1ccccc1)NC(=O)CN1CCOCC1)C(=O)N[C@@H](Cc1ccccc1)C(=O)N[C@@H](CC(C)C)C(=O)[C@@]1(C)CO1 [Carfilzomib] | 33.6 | 23.7
7 | CCOc1cc2ncc(C#N)c(Nc3ccc(F)c(Cl)c3)c2cc1NC(=O)C=CCN(C)C [Pelitinib (EKB-569)] + CC(C)C[C@H](NC(=O)[C@H](CCc1ccccc1)NC(=O)CN1CCOCC1)C(=O)N[C@@H](Cc1ccccc1)C(=O)N[C@@H](CC(C)C)C(=O)[C@@]1(C)CO1 [Carfilzomib] | 140 | 40.8
8 | COC(=O)NC(C(=O)NC(Cc1ccccc1)C(O)CN(Cc1ccc(-c2ccccn2)cc1)NC(=O)C(NC(=O)OC)C(C)(C)C)C(C)(C)C (stereo not given) [Atazanavir] + CC(C)C[C@H](NC(=O)[C@H](CCc1ccccc1)NC(=O)CN1CCOCC1)C(=O)N[C@@H](Cc1ccccc1)C(=O)N[C@@H](CC(C)C)C(=O)[C@@]1(C)CO1 [Carfilzomib] | 79.8 | 63.2
9 | CC[C@@]1(O)C(=O)OCc2c1cc1n(c2=O)Cc2cc3c(CN(C)C)c(O)ccc3nc2-1 [Topotecan] + CC(C)C[C@H](NC(=O)[C@H](CCc1ccccc1)NC(=O)CN1CCOCC1)C(=O)N[C@@H](Cc1ccccc1)C(=O)N[C@@H](CC(C)C)C(=O)[C@@]1(C)CO1 [Carfilzomib] | 56.9 | 57.9
10 | Cc1nc(Nc2ncc(C(=O)Nc3c(C)cccc3Cl)s2)cc(N2CCN(CCO)CC2)n1 + CC(C)C[C@H](NC(=O)[C@H](CCc1ccccc1)NC(=O)CN1CCOCC1)C(=O)N[C@@H](Cc1ccccc1)C(=O)N[C@@H](CC(C)C)C(=O)[C@@]1(C)CO1 [Carfilzomib] | 61.3 | 32.4
11 | CC1(C)CCC(c2ccc(Cl)cc2)=C(CN2CCN(c3ccc(C(=O)NS(=O)(=O)c4ccc(NC(CCN5CCOCC5)CSc5ccccc5)c(S(=O)(=O)C(F)(F)F)c4)cc3)CC2)C1 (stereo not given) [ABT-263 (Navitoclax)] + CC(C)C[C@H](NC(=O)[C@H](CCc1ccccc1)NC(=O)CN1CCOCC1)C(=O)N[C@@H](Cc1ccccc1)C(=O)N[C@@H](CC(C)C)C(=O)[C@@]1(C)CO1 [Carfilzomib] | 47 | 31.8
12 | O=C(c1ccc(F)c(F)c1Nc1ccc(I)cc1F)N1CC(O)(C2CCCCN2)C1 (stereo not given) [Cobimetinib] + CC(C)C[C@H](NC(=O)[C@H](CCc1ccccc1)NC(=O)CN1CCOCC1)C(=O)N[C@@H](Cc1ccccc1)C(=O)N[C@@H](CC(C)C)C(=O)[C@@]1(C)CO1 [Carfilzomib] | 65.6 | 44.7
13 | CNC(=O)c1cc(Oc2ccc(NC(=O)Nc3ccc(Cl)c(C(F)(F)F)c3)c(F)c2)ccn1.Cl [Regorafenib hydrochloride] + CC(C)C[C@H](NC(=O)[C@H](CCc1ccccc1)NC(=O)CN1CCOCC1)C(=O)N[C@@H](Cc1ccccc1)C(=O)N[C@@H](CC(C)C)C(=O)[C@@]1(C)CO1 [Carfilzomib] | 77.7 | 52.7
14 | CCN1CCN(Cc2ccc(Nc3ncc(F)c(-c4cc(F)c5nc(C)n(C(C)C)c5c4)n3)nc2)CC1.CS(=O)(=O)O + CC(C)C[C@H](NC(=O)[C@H](CCc1ccccc1)NC(=O)CN1CCOCC1)C(=O)N[C@@H](Cc1ccccc1)C(=O)N[C@@H](CC(C)C)C(=O)[C@@]1(C)CO1 [Carfilzomib] | 62.7 | 64.9
15 | CC(C)N=c1cc2n(-c3ccc(Cl)cc3)c3ccccc3nc-2cc1Nc1ccc(Cl)cc1 [Clofazimine] + CC(C)C[C@H](NC(=O)[C@H](CCc1ccccc1)NC(=O)CN1CCOCC1)C(=O)N[C@@H](Cc1ccccc1)C(=O)N[C@@H](CC(C)C)C(=O)[C@@]1(C)CO1 [Carfilzomib] | 71.9 | 62.7
16 | O=C(C=Cn1cnc(-c2cc(C(F)(F)F)cc(C(F)(F)F)c2)n1)NNc1cnccn1 + CC(C)C[C@H](NC(=O)[C@H](CCc1ccccc1)NC(=O)CN1CCOCC1)C(=O)N[C@@H](Cc1ccccc1)C(=O)N[C@@H](CC(C)C)C(=O)[C@@]1(C)CO1 [Carfilzomib] | 57.3 | 40.1
17 | Cc1cc(-n2c(=O)[nH]c(=O)n(C)c2=O)ccc1Oc1ccc(SC(F)(F)F)cc1 [Toltrazuril] + CC(C)C[C@H](NC(=O)[C@H](CCc1ccccc1)NC(=O)CN1CCOCC1)C(=O)N[C@@H](Cc1ccccc1)C(=O)N[C@@H](CC(C)C)C(=O)[C@@]1(C)CO1 [Carfilzomib] | 76.4 | 61
18 | CCC(=C(c1ccccc1)c1ccc(OCCN(C)C)cc1)c1ccccc1.O=C(O)CC(O)(CC(=O)O)C(=O)O [Tamoxifen Citrate] + CC(C)C[C@H](NC(=O)[C@H](CCc1ccccc1)NC(=O)CN1CCOCC1)C(=O)N[C@@H](Cc1ccccc1)C(=O)N[C@@H](CC(C)C)C(=O)[C@@]1(C)CO1 [Carfilzomib] | 90.4 | 71.2
19 | CC(C)c1nc(N(C)S(C)(=O)=O)nc(-c2ccc(F)cc2)c1C=CC(O)CC(O)CC(=O)[O-].CC(C)c1nc(N(C)S(C)(=O)=O)nc(-c2ccc(F)cc2)c1C=CC(O)CC(O)CC(=O)[O-].[Ca+2] (stereo not given) [Rosuvastatin Calcium] + CC(C)C[C@H](NC(=O)[C@H](CCc1ccccc1)NC(=O)CN1CCOCC1)C(=O)N[C@@H](Cc1ccccc1)C(=O)N[C@@H](CC(C)C)C(=O)[C@@]1(C)CO1 [Carfilzomib] | 80.8 | 67.7
20 | COc1nc2ccc(Br)cc2cc1[C@@H](c1ccccc1)[C@@](O)(CCN(C)C)c1cccc2ccccc12 [Bedaquiline fumarate] + CC(C)C[C@H](NC(=O)[C@H](CCc1ccccc1)NC(=O)CN1CCOCC1)C(=O)N[C@@H](Cc1ccccc1)C(=O)N[C@@H](CC(C)C)C(=O)[C@@]1(C)CO1 [Carfilzomib] | 77.1 | 68.8
